Source: PubChem BioAssay (National Center for Advancing Translational Sciences (NCATS))
The entries come from a sample that favours hits as a whole.
Pf Dd2 growth: qHTS Primary assay for Inhibitors of Plasmodium falciparum Dd2 growth in vitro | P. falciparum Dd2 growth, SYBR Green, 72 h | Potency, µM (doses to about 28.9 µM), without a hit: at the top dose activity, negative = inhibition, hits mostly inhibitors | 120,000 tested, 4.3% active; active means well fitted inhibition curve with a large enough effect;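 further: plate controls were DMSO vehicle for no effect and reference drug for full effect; nearly all actives have a fitted effect of over 65% in size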
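Infected erythrocytes (Dd2, 0.3% parasitemia, 2.5% hematocrit final) are added to compound in RPMI-1640/Albumax II medium, grown 72 h at 37C in low oxygen, then lysed with saponin/Triton-X containing SYBR Green and read by fluorescence.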
Numbers without * were called inactive; [ ] = another dose, or the depositor's remark. Potency means the concentration at half of the fitted maximal effect.

For O=C1CCCCC(C(=O)NCc2ccccc2)N1 (configuration not stated) the results were Pf Dd2 growth 18%.
Screening Cc1nn2c(c1-c1cccnc1N1CCOCC1)N(CC1CC1)CCC2 returned Pf Dd2 growth inactive.
CCOc1ccc(CN2C(=O)c3ccccc3Sc3ccc(C(=O)NCc4ccco4)cc32)cc1 was read as Pf Dd2 growth 5µM*.
`CC(C)Cn1nc2n(c1=O)CCN(S(=O)(=O)Cc1ccccc1)CC2` gave Pf Dd2 growth 3%.
`Cc1ccc(C2Cn3nnc(C(=O)N4CCC(C(=O)NC(C)c5ccc(F)cc5)CC4)c3CO2)cc1` (configuration not stated) gave Pf Dd2 growth inactive.
`O=C1N(c2ccccc2)C[C@H]2CN(Cc3ccccc3)CCN12` gave Pf Dd2 growth -8%[44.1 µM].
Screening Cc1cccc(S(=O)(=O)c2cn(Cc3ccccc3)c3cc(N4CCCC(C)C4)c(F)cc3c2=O)c1 (configuration not stated) returned Pf Dd2 growth inactive.
`Cn1nc(C(=O)N2CCc3nn(CC4CC4)c(=O)n3CC2)c2ccccc21` gave Pf Dd2 growth 18%.
O=C(c1n[nH]c2ccccc12)N1CCC(c2nc(C3CCOCC3)no2)CC1 was read as Pf Dd2 growth inactive.
O=C1NC(=NC2CCCC2)C2(CCN(Cc3ccc(F)cc3)C2)N1c1cc(F)cc(F)c1 (configuration not stated) was read as Pf Dd2 growth 2µM*.
Screening COc1ccc(CC(=O)N2CCC(Cc3nc(-c4ccc(OC)cc4)no3)CC2)cc1 returned Pf Dd2 growth inactive.
`c1csc(-c2nc3ccccn3c2Nc2ccc3c(c2)OCCO3)c1` gave Pf Dd2 growth 17%.
Cc1ccc(OCC(=O)c2ccc3c(c2)N(CCCC(=O)NCC2CC2)C(=O)CO3)cc1C was read as Pf Dd2 growth -14%.
`Cn1nnnc1SCCCNCc1cc(Br)ccc1OCc1ccccc1` gave Pf Dd2 growth 11µM*.
CN(c1ccccc1)c1ccc2c(n1)CN(CC(=O)N1CCCC1)C(=O)CO2 was read as Pf Dd2 growth -14%[44.1 µM].
Screening Cc1cnccc1N1CCCN(C(=O)c2cccc(C3CCCNC3)c2)CC1 (configuration not stated) returned Pf Dd2 growth -8%.
O=C(c1cc(-c2cccc(C(F)(F)F)c2)c2nncn2n1)N1CCN(c2ncccn2)CC1 was read as Pf Dd2 growth 5%.
For c1cncc(CN2CCC[C@H]2c2nc(-c3ccc(-n4ccnc4)nc3)no2)c1 the results were Pf Dd2 growth 8.9µM*.
For C1CNC(c2nc(C3CCOCC3)no2)C1 (configuration not stated) the results were Pf Dd2 growth 55%.
`Cc1nc2ccccc2n1CCc1nc2c3ccccc3nc(SCC(=O)Nc3ccc(C(C)C)cc3)n2n1` gave Pf Dd2 growth 8.9µM*.
Screening COc1ccc(-c2cc(-c3ccncc3)c3cncn3c2)cc1 returned Pf Dd2 growth 11µM*.
Screening COc1ccc(-c2noc([C@@H]3Cc4nc[nH]c4CN3C(=O)NC3CCCCC3)n2)cc1 returned Pf Dd2 growth 13µM*.
Screening Cc1nc(CC2CCN(c3nccc(-c4cccnc4)n3)CC2)no1 returned Pf Dd2 growth -12%.
O=C(Nc1ccc2c(N3CCOCC3)ncnc2c1)c1ccccc1C(F)(F)F was read as Pf Dd2 growth inactive.
Screening Cc1ccc(-c2nn3c(C)nnc3c3ccccc23)cc1S(=O)(=O)NCCO returned Pf Dd2 growth 8%.
Screening CCOCCCNC(=O)N1CC(Oc2ccc(-c3nc(-c4ccccc4)no3)cc2)C1 returned Pf Dd2 growth -18%[5.79 µM].
Screening COCc1cc(=O)n(CC(=O)Nc2cccc(C(F)(F)F)c2)c(N2CCOCC2)n1 returned Pf Dd2 growth inactive.
Cc1ncoc1C(=O)NCCc1ncc(C)n1CC1CC1 was read as Pf Dd2 growth -5%.
Screening CNC(=O)[C@@H]1CN(C(=O)c2ccc3cc[nH]c3c2)C[C@H]1C1CCN(C)CC1 returned Pf Dd2 growth 19%.
Screening COc1cc(OC)c(C2C(C(=O)Nc3ccccc3)=C(C)Nc3ncnn32)cc1OC (configuration not stated) returned Pf Dd2 growth 4%.
`CN1CCC(C(=O)N2Cc3ccccc3CC3(CCN(Cc4ccc(O)cc4)C3)C2)CC1` (configuration not stated) gave Pf Dd2 growth 0%.
Screening Cc1ccc(C2(c3noc(CN(C)Cc4ccc(C)o4)n3)CCCC2)cc1 returned Pf Dd2 growth -28%.
Screening CC(C)c1ccc(S(=O)(=O)N2CCC3(CCCNC3)C2)cc1 (configuration not stated) returned Pf Dd2 growth 5µM*.
COc1ccc(C2Cn3nnc(-c4nc(-c5ccc(F)cc5)no4)c3CO2)cc1 (configuration not stated) was read as Pf Dd2 growth inactive.
